Active and inactive are the calls of the source. The calls were made as follows: active = hit-call score of the fitted dose curve at least 0.9, where 1 is the maximum; inactive = score below 0.9.

A word on the AC50: it is the concentration at which the activity in the assay is half-maximal.

The nature of the test: ATG_CRE_CIS: Attagene CIS-FACTORIAL HepG2 Assay for human cAMP Responsive Element (CRE) binding protein 3 (AID 2282926). The conditions noted are these: HepG2 CRE cis-reporter, Attagene multiplexed mRNA; actives raise or lower the signal. The method in brief: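 HepG2 cells transiently transfected with cis-element-driven multiple reporter transcription units; CRE reporter mRNA measured 24 h after dosing by RT-PCR, 6-FAM labelling, HpaI digestion and capillary electrophoresis. Bidirectional fit versus DMSO baseline.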
As for `Cc1cc(Cc2cc(C)cc(C(C)(C)C)c2O)c(O)c(C(C)(C)C)c1`, the AC50 is 23.7 µM (active). Take `CCCCC(CC)C(=O)OCCOCCOCCOCCOC(=O)C(CC)CCCC` (stereo not drawn): the molecule was classed as inactive. On to `Cc1ccc2ccc3ccc(C)cc3c2c1`, for which the call was inactive. With `CCCCCCCCCC=CCC1CC(=O)OC1=O` (stereo not drawn), the molecule was called inactive.

Consider `C=CC(=O)OCC(CO)(COCC(COC(=O)C=C)(COC(=O)C=C)COC(=O)C=C)COC(=O)C=C`, for which the result was inactive.

Consider `CCCCCCCCCCCC(=O)NCCCN(C)C`, for which the AC50 is 20.3 µM (active).

As for `CCOC(C)=O`, the molecule was classed as inactive. Take `COC(=O)CC(C(C)=O)C(=O)OC` (stereo not drawn): the molecule was called inactive. Regarding `OCCN1CN(CCO)CN(CCO)C1`, the AC50 was 145 µM (active). With `CCCCCCCCCCCC[N+](C)(C)CCCCCCCCCCCC`, the result was inactive. Still for that read-out and setting: the value for `CCc1cccc(CC)c1N(COC)C(=O)CS(=O)(=O)O` was “inactive”; that for `Brc1ccc(Oc2ccc(Br)cc2Br)cc1` was “inactive”; that for `Cc1cncc(C)c1` was “inactive”.

With `CN(CCO)S(=O)(=O)C(F)(F)C(F)(F)C(F)(F)C(F)(F)C(F)(F)C(F)(F)C(F)(F)C(F)(F)F`, the call was inactive. `FC(F)(F)C(F)(F)C(F)(F)Br`: the call was inactive. As for `CC(=O)CC(C)C`, the molecule was classed as inactive.

Regarding `O=C(O)CCC(F)(F)C(F)(F)C(F)(F)C(F)(F)C(F)(F)C(F)(F)F`, the molecule was classed as inactive.

Consider `CCO[Si](C)(C)OCC`, for which the molecule was classed as inactive.

`CCC(=O)C=Cc1ccc(OC)cc1`: the molecule was classed as inactive. The same measure, in the same setting: the value for `OCC1CCC(CO)CC1` (stereo not drawn) was “inactive”; that for `O=CC(F)(F)C(F)(F)C(F)(F)F` was “inactive”; that for `C=CC(=O)OCCC(F)(F)C(F)(F)C(F)(F)C(F)(F)C(F)(F)C(F)(F)C(F)(F)C(F)(F)F` was “inactive”. `C=CC(C)(CCC=C(C)C)OC(C)=O` (stereo not drawn): the molecule was called inactive. Same read-out and setting: the value for `NNC(=O)CCCCC(=O)NN` was “inactive”; that for `CCCC=O` was “inactive”. For `FCOC(C(F)(F)F)C(F)(F)F`, the molecule was classed as inactive. As to `CC1CNCC(C)O1` (stereo not drawn), the molecule was classed as inactive. With `Nc1ccn([C@@H]2O[C@H](CO)[C@@H](O)C2O)c(=O)n1` (stereo partly drawn), the result was inactive.

`CCO[Si](CCC1CCC2OC2C1)(OCC)OCC` (stereo not drawn): the outcome was inactive. `FC1(F)C=CC(F)(F)C1(F)F`: the result was inactive.

For `CCCCCCCCC(C)=O`, the call was inactive. For the molecule `NS(=O)(=O)O`, the molecule was classed as inactive. Still for that read-out and setting: the value for `CCCCCCC(C)(C)C(=O)O` was “inactive”; that for `O=C1c2ccccc2C(=O)c2c(O)c(O)cc(O)c21` was “inactive”. In the case of `C=CCOCC(CO)(CO)CO`, the result was inactive.

For `Oc1cccc2c(O)cccc12`, the outcome was inactive. As for `CCC(C)c1nccnc1OC` (stereo not drawn), the outcome was inactive. With `CC(=O)Nc1ccc(S(N)(=O)=O)cc1`, the result was inactive.

Values taken from PubChem BioAssay (EPA / NIEHS).
